Assay outcomes: PubChem BioAssay, several laboratories
The list is not random: actives were taken first. Their share in the collection is about 3.7%.
PfHsp90 yeast 2 = inhibits growth of yeast expressing Plasmodium falciparum Hsp90. S. cerevisiae expressing PfHsp90, BacTiter-Glo ATP, 48 h; yeast lacking PDR1 and PDR3 efflux regulators. inhibition, % at 9.4 µM. 0.32% of 310,000 active. AID 504621;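 active = every replicate shows inhibition above about 80%, whatever the replicate mean, limit read from the data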
tim23-1 inh = inhibits growth of tim23-1 mutant yeast. inhibition, % at 20 µM. AID 463212. 1.3% of 330,000 active. S. cerevisiae tim23-1 growth, BacTiter-Glo luminescence, 24 h;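 active = growth inhibition of the mutant yeast at or above 50%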;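 also: temperature-sensitive mutant grown at 25 °C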
TIM10 inh = inhibits growth of TIM10 yeast strain | inhibition, % at 10 µM | AID 463195 | S. cerevisiae TIM10 strain growth, BacTiter-Glo luminescence, 24 h | 1.4% of 330,000 active;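 active = inhibition of 40% or more at the single tested concentration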;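 also: wild-type TIM10 isogenic control strain grown at permissive 25 °C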
NALP3 yeast inh = NALP3 inhibition in yeast. Yeast reconstituted NLRP3/ASC/caspase-1, beta-gal luminescence, 24 h. inhibition, % at 10 µM. 0.39% of 330,000 active. AID 2825;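 active = inhibition of 50% or more; inactive = inhibition below 50%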
tim10-1 inh = inhibits growth of tim10-1 mutant yeast. S. cerevisiae tim10-1 ts strain growth, BacTiter-Glo, 24 h. inhibition, % at 20 µM. 2.2% of 330,000 active;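 active = inhibition of at least 40%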;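 also: mutant grown at 25 °C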
tim10-1 conf = confirmation of tim10-1 mutant yeast growth inhibitors; shares compounds with tim10-1 inh; S. cerevisiae tim10-1 ts strain growth, BacTiter-Glo, 24 h; inhibition, % at 20 µM; 56% of 7,400 active; AID 463213;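 active = inhibition of yeast growth at or above a set limit in either of two repeat tests at 20 µM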;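 also: tim10-1 mutant grown at permissive 25 °C to find synthetic lethal compounds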
TIM10 conf = confirmation of TIM10 yeast growth inhibitors | shares compounds with TIM10 inh | S. cerevisiae tim10 strain growth, BacTiter-Glo luminescence, 24 h | inhibition, % at 10 µM | 63% of 4,600 active | AID 463215;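 active = inhibition of yeast growth at or above a set limit in either of two replicates at 10 µM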; also: this counterscreen used the strain with wild-type TIM10
Hits are given with their value; n = inactive; x = no result given.

SMILES	PfHsp90 yeast 2	tim23-1 inh	TIM10 inh	NALP3 yeast inh	tim10-1 inh	tim10-1 conf	TIM10 conf
Cc1cc(N/N=C/c2ccccc2O)nc(-c2ccccc2O)n1	n	n	40.8	n	50.5	32.0	n
COc1ccccc1C/C(N)=N/OC(=O)COc1cccc(C)c1	n	n	51.1	n	43.0	n	n
Cc1ccc(/C=C(\C#N)C(=O)NCC2CCCO2)o1 (stereo unspecified)	n	n	n	n	n	x	x
O=C(CCCn1c(=S)[nH]c2cc3c(cc2c1=O)OCO3)NCc1cccc(Cl)c1	n	n	n	n	n	x	x
CCCCn1c(=O)[nH]c(=O)c2c1nc(COC(=O)c1c(C)noc1C)n2CCC	x	n	n	n	n	x	x
CN(C)C(=O)Cn1cc(S(=O)(=O)Cc2ccccc2)c2ccccc21	n	n	n	n	n	x	x
O=[N+]([O-])c1cccnc1N1CCC(c2cc(-c3cccc(C(F)(F)F)c3)n[nH]2)CC1	n	n	52	n	43	30	n
Clc1ccc2c(N/N=C/c3cccnc3)ccnc2c1	n	n	71.4	n	51.3	56.8	79.4
Cc1ccc[n+](CC(=O)Nc2ccc([N+](=O)[O-])cc2)c1	n	n	n	n	n	x	x
COc1cccc(C(=O)OC(C)CN2CCCC2)c1 (stereo unspecified)	n	n	n	n	n	x	x
C=CCn1c(SCc2ccc3nonc3c2)nnc1-c1cccs1	n	n	48	n	n	x	26
N/C(Cc1ccc([N+](=O)[O-])cc1)=N\OC(=O)C(c1ccccc1)c1ccccc1	n	n	50	n	72	73	63
COc1ccc(-n2cc(-c3ccccc3)nc2SC)cc1	n	n	n	n	n	x	x
O=c1cn[nH]c2ccc(Br)cc12	n	x	x	x	x	x	x
COc1nnc(-c2ccc(N3CCOCC3)c(NC(=O)c3ccccc3)c2)c2ccccc12	n	n	40	n	n	x	n
COc1ccccc1NC(=O)c1nnn(CC(=O)Nc2cccc(SC)c2)c1N	n	n	n	n	n	x	x
Cc1ccccc1Oc1nc2c(C)cccn2c(=O)c1/C=C(\C#N)C(=O)NC1CCS(=O)(=O)C1 (stereo unspecified)	n	n	41	n	n	x	n
CC(=O)N1N=C(c2ccccc2)OC1c1ccc([N+](=O)[O-])s1 (stereo unspecified)	127	n	51	n	47	69	32
Cc1cc(C)n(-c2ncnc3sc4c(c23)CC(C)CC4)n1 (stereo unspecified)	n	n	n	n	n	x	x
O=C(CC12CC3CC(CC(C3)C1)C2)NCC(=O)OCc1cc(=O)oc2ccc3ccccc3c12	n	n	44	n	41	n	n
Cc1ccc(O)c(C(=O)/C=C/c2ccc3c(c2)OCCO3)c1	n	n	58.7	n	55.4	54.5	50.5
CC(C)CCNC(=O)COC(=O)/C=C/c1ccc2ccccc2n1	n	n	45.1	n	49.4	42.0	41.0
COc1cccc(/C=N/Nc2ncnc3scc(-c4ccccc4)c23)c1OC	n	n	40.2	n	46.1	42.9	31.3
Cc1cccc(Cc2c(C)nc3c(C(=O)NCc4ccco4)cnn3c2C)c1	x	n	48	n	41	42	40
Cc1cccc(-n2cc(CN(C)Cc3nccn3C)c(-c3cccc(F)c3)n2)c1	n	n	44.9	n	43.2	n	43.5
SMILES	PfHsp90 yeast 2	tim23-1 inh	TIM10 inh	NALP3 yeast inh	tim10-1 inh	tim10-1 conf	TIM10 conf
O=C(Nc1cccc(C(F)(F)F)c1)c1cccnc1NCCc1ccccc1	n	n	43.3	n	44.3	29.7	n
Cc1ccc(C)c(C(=O)CCC(=O)N2CCN(c3cccc(C(F)(F)F)c3)CC2)c1	n	n	n	n	n	x	x
CCCc1nn2c(=O)cc(CSCC(=O)Nc3nnc(CC)s3)nc2s1	n	n	n	n	n	x	x
CCN(CC(=O)NCc1ccc(F)cc1)C(=O)c1ccc(Cl)cc1	n	n	n	n	n	x	x
COc1cc(CN2CCCC(N3CCc4ccccc4C3)C2)c(Cl)cc1O (stereo unspecified)	n	n	n	n	n	x	x
CC1CCCCC1NC(=O)CCCn1c(=S)[nH]c2ccccc2c1=O (stereo unspecified)	x	n	n	n	n	x	x
O=C(Nc1ccc2c(c1)OCO2)C1CCCN(c2nc3ccccc3s2)C1 (stereo unspecified)	n	n	44.7	n	48.0	35.5	37.8
CN(Cc1cccc(Cl)c1Cl)C(=O)c1cccc(S(=O)(=O)N2CCN(Cc3ccccc3)CC2)c1	n	n	n	n	n	x	x
CC1(C)CC(/C=C/c2ccccc2)=Nc2ccccc2N1	n	n	66.8	n	49.5	54.2	57.9
Clc1ccc(-c2ccnc3nc(N4CCOCC4)nn23)c(Cl)c1	n	x	x	x	x	x	x
CSc1nnc(C)c(/C=C/Nc2ccc(C)cc2)n1	x	n	n	n	n	x	x
Nc1ccc2c(c1)C(=O)c1ccccc1-2	n	n	n	n	n	x	x
N=c1c2c(-c3ccccc3)c(-c3ccccc3)n(Cc3ccccc3)c2ncn1CCO	n	n	47.8	n	46.8	36.3	n
Cc1ccc(NC(=O)NCC2CC2(Cl)Cl)cc1 (stereo unspecified)	n	n	n	n	n	x	x
COc1ccc(OC)c(C2C=C(C34CC5CC(CC(C5)C3)C4)NC(=S)N2)c1 (stereo unspecified)	n	n	40.6	n	46.7	n	n
Cc1ccc(S(=O)(=O)N2CCCCC2)cc1NC(=O)CCc1nc2ccccc2c(=O)[nH]1	n	n	n	n	n	x	x
O=C(Nc1cccc(S(=O)(=O)N2CCCCC2)c1)Nc1ccc(Cl)cc1Cl	n	n	45.6	n	44.3	n	39.0
CCOc1ccc2c(c1)-c1c(ssc1=S)C(C)(C)N2C(=O)CSC1=NCCS1	n	n	n	n	n	x	x
C[C@@H]1CC[C@H](O)/C=C/C(=O)O[C@H](C)CC[C@H](O)/C=C/C(=O)O1	n	n	n	n	n	x	x
CCN(C(=O)COC(=O)/C(=C/c1ccccc1)n1nnnc1C)C1CCCCC1	n	n	41	n	42	38	45
Fc1ccc(N2CCN(c3nc(CN4CCOCC4)nc4scc(-c5ccccc5)c34)CC2)cc1	n	n	40	n	55	34	34
CCC(C)(C)C1CCc2[nH]nc(C(=O)N/N=C(\C)c3ccco3)c2C1 (stereo unspecified)	n	n	45	n	n	x	n
CCOC(=O)N1CCN(S(=O)(=O)c2ccc3c(c2)CCN3C(=O)C2CCC2)CC1	n	n	46.9	n	56.5	53.3	n
Cc1nn(C(C)(C)C)c(OC(=O)c2ccco2)c1Sc1ccccc1	n	n	47	n	49	39	46
Cc1cc(C(=O)COC(=O)c2ccc(O)cc2)c(C)n1CCc1ccc(F)cc1	n	n	n	n	n	x	x
COc1cccc(CNC(=O)N2CCN(c3ccccc3)CC2)c1	n	n	n	n	n	x	x
c1ccc(N2CCN(c3nc(-c4ccccn4)nc4ccccc34)CC2)cc1	n	n	40	n	n	x	n
